Data on 40 molecules can be found in PubChem BioAssay AID743365 (National Center for Advancing Translational Sciences (NCATS), 2014).

SMILES strings stand for the structures.

The nature of the assay: qHTS profiling of inhibitors of Plasmodium falciparum (DD2) proliferation (acoustic dispense). The note with it: P. falciparum Dd2 in erythrocytes, SYBR Green DNA, 72 h; at 49.8 µM (top of the series) unless noted. An excerpt:
Plasmodium falciparum is a virulent malarial parasite that kills 1-2 million people worldwide each year. Transmitted by mosquitoes, the sporozoite form of the parasite enters the blood stream to infect hepatocytes, where they become merozoites that infect red blood cells (erythrocytes). Within erythrocytes, merozoites begin a […] cycle of growth and division, after which the parasite is released to infect new red blood cells. Gametocytes, which form within erythrocytes as well, circulate in the bloodstream and are ingested by the mosquito, thereby completing the life cycle. To profile malarial isolates for differential chemical responses and to identify inhibitors of malarial growth, an assay that measures P. falciparum growth and replication within erythrocytes was employed. This assay uses a DNA binding fluorescent dye (SYBR Green) to detect parasite DNA following cell lysis. Because mature erythrocytes lack DNA, only Plasmodium-derived DNA is detected.
The SYBR Green viability assay was adapted from a method described previously (Plouffe et al., 2008). For screening 3 ul culture medium was dispensed into 1536 well black clear bottom plates (Aurora Biotechnologies) using a Multidrop Combi (Thermo Fisher Scientific Inc.), 23 nL of compounds in DMSO were added by an acoustic dispenser (EDC Biosystems), and 5 ul of erythrocytes infected with P. falciparum (0.3% parasitemia, 2.5% hematocrit final concentration) were added. The plates were incubated at 37 C in a humidified incubator in 5% CO2 for 72 h, and 2 ul lysis buffer (20 mM Tris HCl, 10 mM EDTA, 0.16% saponin, 1.6% triton X, 10X SYBR Green I supplied as 10,000X […] by Invitrogen) was added to each well. The plates were mixed for 25 sec with gentle shaking and incubated overnight at room temperature in the dark. The following morning, fluorescence intensity at 485(14) nm excitation and 535(25) nm emission wavelengths was measured on an EnVision (Perkin Elmer) plate reader. Plate reads were normalized relative to the control inhibitor (0.29 uM artemisinin) and vehicle (DMSO) wells present on each plate and then corrected by an algorithm using vehicle-only control plates at the beginning and end of the compound plate stack.
(In general: Quantitative high-throughput screening tests each substance at several concentrations.)
As to `NC1CCC(Nc2nc(Nc3ccc(C(=O)N4CCCCC4)cc3)c3ncn(-c4cccc(F)c4)c3n2)CC1` (stereo not given), the parasite growth, lower = inhibition was -0.359%. With `CC(C)n1nc(-c2ccc3oc(N)nc3c2)c2c(N)ncnc21` the figure was -0.0305%.

Consider `c1cncc(CN2CCC(n3ncc4c(N5CCOCC5)nc(-c5ccc6[nH]ccc6c5)nc43)CC2)c1`, for which the parasite growth, lower = inhibition was 0.462%. With `CC[C@H]1OC(=O)[C@H](C)C(=O)[C@H](C)[C@@H](O[C@H]2O[C@H](C)C[C@H](N(C)C)[C@@H]2O)[C@](C)(OC)C[C@@H](C)C(=O)[C@H](C)[C@H]2N(CCCCn3cnc(-c4cccnc4)c3)C(=O)O[C@]12C` the figure was 4.52%; with `CCc1cc(Nc2nccc(-c3c(-c4ccc(OC)c(C(=O)Nc5c(F)cccc5F)c4)nc4ccccn34)n2)c(OC)cc1N1CCC(N2CCN(S(C)(=O)=O)CC2)CC1`, -0.192%.

Take `Cc1nc2cnc3ccc(C#Cc4cccnc4)cc3c2n1-c1ccc(C(C)(C)C#N)cc1`: the parasite growth, lower = inhibition was determined as 0.532%. The figure for `CC(=NNC(=S)N1CCC1)c1ccccn1` is -0.523%; for `CN(Cc1cnc2nc(N)nc(N)c2n1)c1ccc(C(=O)N[C@@H](CCC(=O)O)C(=O)O)cc1` it is -0.378%; for `Cn1c(=O)c(-c2c(Cl)cccc2Cl)cc2cnc(Nc3cccc(C(=O)O)c3)nc21` it is -0.0499%. Consider `NC(=NCCCCCCN=C(N)N=C(N)Nc1ccc(Cl)cc1)N=C(N)Nc1ccc(Cl)cc1`, for which the parasite growth, lower = inhibition amounted to 3.29%. With `COc1cc2c(Oc3ccc(NC(=O)C4(C(=O)Nc5ccc(F)cc5)CC4)cc3F)ccnc2cc1OCCCN1CCOCC1` the figure was 0.0003%; with `CCN(CC)CCNC(=O)c1c(C)[nH]c(C=C2C(=O)Nc3ccc(F)cc32)c1C`, -0.534% [at 100 µM]; with `COc1cc(NC(C)CCCN)c2ncccc2c1` (stereo not given), -0.0889%.

Consider `C=CCNC1=C2C[C@@H](C)C[C@H](OC)[C@@H](O)[C@@H](C)C=C(C)[C@H](OC(N)=O)[C@@H](OC)C=CC=C(C)C(=O)NC(=CC1=O)C2=O`, for which the parasite growth, lower = inhibition stood at 0.49%. With `CCN(CC)Cc1cc(Nc2ccnc3cc(Cl)ccc23)ccc1O` the figure was 0.736% [at 23.2 µM]; with `CN([C@@H](Cc1ccc(OS(=O)(=O)c2cccc3cnccc23)cc1)C(=O)N1CCN(c2ccccc2)CC1)S(=O)(=O)c1cccc2cnccc12`, 0.489%; with `Cc1ccc([N+](=O)[O-])cc1S(=O)(=O)N(C)N=Cc1cnc2ccc(Br)cn12`, 6.06%. The figure for `CC[C@@]1(O)C[C@H](O[C@H]2C[C@H](N(C)C)[C@H](O[C@H]3C[C@H](O)[C@H](O[C@H]4CCC(=O)[C@H](C)O4)[C@H](C)O3)[C@H](C)O2)c2c(cc3c(c2O)C(=O)c2c(O)cccc2C3=O)[C@@H]1C(=O)OC` is -1.21%; for `C=C[C@@H]1CN2CC[C@@H]1C[C@H]2[C@H](O)c1ccnc2ccc(OC)cc12` it is 0.438%; for `Cc1nc2c(C#N)cccc2n1-c1ccc(C(=O)NC2CC2)s1` it is 2.19%. The figure for `CS[C@H]1SC[C@@H]2C(=O)N(C)[C@H](C(C)C)C(=O)OC[C@H](NC(=O)c3cnc4ccccc4n3)C(=O)N[C@H](C)C(=O)N(C)[C@@H]1C(=O)N(C)[C@H](C(C)C)C(=O)OC[C@H](NC(=O)c1cnc3ccccc3n1)C(=O)N[C@H](C)C(=O)N2C` is 0.25%; for `O[C@H](c1cc(C(F)(F)F)nc2c(C(F)(F)F)cccc12)[C@H]1CCCCN1` it is 0.891% [at 23.2 µM].

Turning to `COc1cc(NCc2ccc3nc(N)nc(N)c3c2C)cc(OC)c1OC`, the parasite growth, lower = inhibition is -1.45%. The figure for `Nc1ccc(-c2ccc3ncc4ccc(=O)n(-c5cccc(C(F)(F)F)c5)c4c3c2)cn1` is -0.538%; for `Clc1ccc2c(N3CCN(CCCN4CCN(c5ccnc6cc(Cl)ccc56)CC4)CC3)ccnc2c1` it is -0.434% [at 23.2 µM]; for `CCCCCCOC(=O)C1(O)CC2OC1(C)n1c3ccccc3c3c4c(c5c6ccccc6n2c5c31)C(=O)NC4` (stereo not given) it is 89.2% [at 1.88 µM]. In the case of `CCNC(=O)c1noc(-c2cc(C(C)C)c(O)cc2O)c1-c1ccc(CN2CCOCC2)cc1`, the parasite growth, lower = inhibition stood at 112%. With `CCN(CC)CCCC(C)Nc1ccnc2cc(Cl)ccc12` (stereo not given) the figure was -0.356%. For the molecule `C[C@H](Cn1cnc2c(N)ncnc21)OCP(=O)(O)O`, the parasite growth, lower = inhibition was found to be 98%. The figure for `COC(=O)c1ccc2c(C(=Nc3ccc(N(C)C(=O)CN4CCN(C)CC4)cc3)c3ccccc3)c(O)[nH]c2c1` is 14.8%; for `O=C1c2ccccc2-[n+]2ccc3c([nH]c4ccccc43)c21` it is 2.4%. The figure for `O=C(Nc1cn[nH]c1-c1nc2ccc(CN3CCOCC3)cc2[nH]1)NC1CC1` is 0.452%. As for `C1CCC(C(CC2CCCCN2)C2CCCCC2)CC1` (stereo not given), the parasite growth, lower = inhibition was 0.0319%. As to `CN[C@@H]1C[C@H]2O[C@@](C)([C@H]1OC)n1c3ccccc3c3c4c(c5c6ccccc6n2c5c31)C(=O)N[C@H]4O`, the parasite growth, lower = inhibition was 0.898%. The figure for `CC(C)C[C@H](NC(=O)[C@H](CCc1ccccc1)NC(=O)CN1CCOCC1)C(=O)N[C@@H](Cc1ccccc1)C(=O)N[C@@H](CC(C)C)C(=O)[C@@]1(C)CO1` is 0.838%; for `Cn1cc(CNCC2CCN(c3ncc(C(=O)NO)cn3)CC2)c2ccccc21` it is 0.158%; for `CC(=O)Nc1nc(C)c(-c2ccc(Cl)c(S(=O)(=O)NCCO)c2)s1` it is -0.252%. With `CN(C(=O)OC(C)(C)C)[C@@H](Cc1ccc(O[S+](=O)([O-])c2cccc3cnccc23)cc1)C(=O)N1CCN(C(=O)OCc2ccccc2)CC1` the figure was -0.325%; with `CCn1nnc2c(N3CCOCC3)nc(-c3ccc(NC(=O)Nc4ccc(C(=O)N5CCN(C)CC5)cc4)cc3)nc21`, 2.15%; with `CCS(=O)(=O)Nc1ccc2[nH]c(O)c(C(=Nc3ccc(CN4CCCCC4)cc3)c3ccccc3)c2c1`, -0.594%.
